The results in this text go back to PubChem BioAssay AID2642 (Johns Hopkins Ion Channel Center, 2010).

Screen size: about 310,000 compounds; about 3,900 (1.3%) were called active. The sample holds actives, similar compounds and a random draw of the others, so the mix is not that of the screen.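 The calls were made as follows: active = compounds whose thallium flux B-score, printed positive for inhibition, exceeds three library SD while starting fluorescence stays within three; inactive = the rest.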

Chain of Potassium voltage-gated channel subfamily KQT member 1 (Homo sapiens) (P51787 whole entry, looked up): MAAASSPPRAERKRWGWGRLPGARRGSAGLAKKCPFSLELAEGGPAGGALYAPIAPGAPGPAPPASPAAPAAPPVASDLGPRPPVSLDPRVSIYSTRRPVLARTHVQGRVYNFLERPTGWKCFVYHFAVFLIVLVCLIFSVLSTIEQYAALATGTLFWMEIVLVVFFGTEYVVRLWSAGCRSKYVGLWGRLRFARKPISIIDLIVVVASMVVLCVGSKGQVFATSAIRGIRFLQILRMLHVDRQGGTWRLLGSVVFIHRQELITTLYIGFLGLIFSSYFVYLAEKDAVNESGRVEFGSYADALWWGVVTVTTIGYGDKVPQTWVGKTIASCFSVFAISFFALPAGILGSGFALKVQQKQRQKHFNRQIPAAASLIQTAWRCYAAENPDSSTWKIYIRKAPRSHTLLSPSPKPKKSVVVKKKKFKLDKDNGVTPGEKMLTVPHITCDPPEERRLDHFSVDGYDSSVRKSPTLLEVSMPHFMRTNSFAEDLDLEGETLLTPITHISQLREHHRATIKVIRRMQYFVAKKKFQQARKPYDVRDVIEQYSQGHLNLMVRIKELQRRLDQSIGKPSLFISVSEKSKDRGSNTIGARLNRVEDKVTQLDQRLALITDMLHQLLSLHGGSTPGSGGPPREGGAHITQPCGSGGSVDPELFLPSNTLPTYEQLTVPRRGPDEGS

The experiment has as its target Potassium voltage-gated channel subfamily KQT member 1 (Homo sapiens) (UniProt P51787). The experiment is described as follows: inhibitors of human KCNQ1 channel, primary screen, cell-based, thallium flux, high-throughput (AID 2642).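 Also: channel opened by potassium depolarization with thallium stimulus after 20 min compound exposure.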 As to conditions: CHO-K1 KCNQ1, FluxOR thallium flux fluorescence, at 10 µM; stronger effect = higher value.
For `C=CCOc1cccc(C2C(C(=O)c3ccc(C)o3)=C(O)C(=O)N2CCCn2ccnc2)c1` (configuration not stated), the B-score entry is “inactive”.

For the molecule `COc1ccccc1N1CCN(c2ccc([N+](=O)[O-])nc2)CC1`, the B-score entry was “inactive”. With `C=CCn1c(-c2sc(-c3ccccc3)nc2C)n[nH]c1=S`, the B-score entry was “inactive”. With `COCOc1cc(O)c(C(=O)/C=C/c2ccc(OCOC)c(OCOC)c2)c(OCOC)c1` the entry was “inactive”; with `O=C(Nc1cccc(S(=O)(=O)Nc2ccc(Cl)cc2)c1)c1ccc2c(c1)OCCO2`, “inactive”. The same measure for `O=C(CC1C(=O)NCCN1C(=O)c1ccc([N+](=O)[O-])cc1)Nc1cccc(Cl)c1` (configuration not stated): “inactive”; for `CC(C)OC(=O)C(C#N)c1nc2ccccc2nc1N1CCN(Cc2ccccc2)CC1` (configuration not stated): 7 (active); for `COC(=O)c1cc(NC(=O)c2cccnc2)ccc1N1CCOCC1`: “inactive”. With `O=C(CCN1c2ccccc2Sc2ccccc21)Nc1ccccc1` the figure was 12 (active); with `COc1ccccc1NC(=O)C1CCN(C(=O)c2ccc(C(C)(C)C)cc2)CC1`, “inactive”. For `COc1ccc(S(=O)(=O)NCCCc2ccccc2)cc1`, the B-score entry was “inactive”. With `COc1ccccc1C(=O)NC(=S)NC12CC3CC(CC(C3)C1)C2` the entry was “inactive”.

`O=C(O)c1ccccc1NC(=O)c1ccccc1-c1ccccc1C(=O)O`: the B-score entry is “inactive”. The same measure for `O=C(CNS(=O)(=O)c1ccccc1)N1CCN(C(=O)c2ccco2)CC1`: “inactive”. The same measure for `COc1ccc(S(=O)(=O)N(CC(=O)N/N=C/c2ccc(C(=O)O)cc2)Cc2ccccc2)cc1OC`: “inactive”. With `CC(=O)c1ccccc1OCc1ccc(C(=O)c2ccccc2)cc1` the figure was 9 (active). In the case of `COc1c(C)cc(C(=O)C2CCCN(S(=O)(=O)c3c(C)noc3C)C2)cc1C` (configuration not stated), the B-score entry is “inactive”. The same measure for `CCOC(=O)c1sc(NC(=O)CSc2nc(C)cc(C(F)(F)F)n2)c(C#N)c1C`: “inactive”; for `Cc1nc(NC(=O)C2CCCCC2)sc1C`: “inactive”. Consider `CCOC(=O)c1sc(NC(=O)CSc2ncccn2)c(C#N)c1C`, for which the B-score entry was “inactive”. For `Cc1c(C(=O)OC(C)C)sc(NC(=O)c2cccnc2)c1C#N`, the B-score is 9 (active). Turning to `COc1ccc2c3c(c(=O)oc2c1OCC(=O)C(C)(C)C)CCCC3`, the B-score result is “inactive”. With `O=C(OCC(=O)N(CCc1ccccc1)Cc1ccccc1)c1ccccc1[N+](=O)[O-]` the figure was 6 (active). In the case of `COC1=CCC2([N+](=O)[O-])CN(CC(=O)O)CC1([N+](=O)[O-])C2` (configuration not stated), the B-score result was “inactive”.

As for `CCCOc1ccc(C(=O)C(CCC(CNCC)C(=O)c2ccc(OCCC)cc2)CNCC)cc1` (configuration not stated), the B-score was 6 (active). With `CC(=O)c1ccc(NC(=O)C2CCCN2S(=O)(=O)c2cccs2)cc1` (configuration not stated) the entry was “inactive”; with `O=C(NCCN1CCOCC1)c1ccc2c(c1)N(Cc1ccc(Cl)cc1)CCS2`, “inactive”; with `COc1ccc(CCNS(=O)(=O)c2cccc([N+](=O)[O-])c2)cc1`, “inactive”.

As to `CCOC(=O)c1cc(C)sc1NC(=O)C1CCC1`, the B-score result is “inactive”.

As to `CC(=O)N/C(=C/c1ccc(Cl)cc1)C(=O)NCCc1c[nH]c2ccccc12`, the B-score entry is “inactive”. For the molecule `CCN(CC(=O)Nc1c(F)cccc1F)C(=O)c1ccc(Sc2nncn2C)c([N+](=O)[O-])c1`, the B-score entry is “inactive”. The same measure for `CNc1nc2c(C)cccn2c(=O)c1C=Nc1ccc(OC)cc1`: “inactive”.

With `Cc1nc(Nc2ccccc2F)c2nnn(Cc3ccccc3Cl)c2n1`, the B-score entry is “inactive”. For `O=C(Nc1cccc([N+](=O)[O-])c1)N1CCc2ccccc2C1`, the B-score is 7 (active). With `Cc1ccccc1OCC(=O)Nc1ccc2c(c1)ncn2C` the entry was “inactive”; with `CC(=O)Nc1ccc(N2CCOCC2)c(C(=O)Nc2cccc(C)c2)c1`, “inactive”. The same measure for `CCOc1ccc(NC(=O)CN(C)C(=O)c2c(C)noc2C)cc1OCC`: “inactive”; for `CCOC(=O)C(C)Sc1nc2ccccc2c(=O)n1CC1CCCCC1` (configuration not stated): 7 (active); for `CN1CCN(CCCNC(=O)c2ccc(/C=C3\Oc4ccccc4N(Cc4ccc(Cl)cc4)C3=O)cc2)CC1`: “inactive”. With `CC1=NN(C(C)C)C(=O)C1` the entry was “inactive”; with `CCCCCCCCCCOC(=O)Cn1c(COc2ccc(C)cc2)[n+](C)c2ccccc21`, “inactive”. With `COc1ccc(-c2csc3ncnc(N4CCN(S(=O)(=O)c5cccc(F)c5)CC4)c23)cc1`, the B-score is 6 (active). With `C#CCCOC(=O)N1C2=NC(C(=O)OC)=C(C(=O)OC)[C@@H]3N(C)c4ccc(OC)cc4[C@]23C[C@H]1C(=O)OC` the entry was “inactive”; with `Cc1ccc(-c2noc(CN3CCN(Cc4ccccc4)CC3)n2)cc1`, “inactive”. For the molecule `NS(=O)(=O)c1ccc(NC(=S)Nc2ccc(Br)c(Cl)c2)cc1`, the B-score was 8 (active). Turning to `Cc1cccc(NC(=O)C2CCCN(C(=O)Nc3ccc(F)cc3)C2)c1C` (configuration not stated), the B-score entry is “inactive”. With `O=C(Nc1ccc2c(c1)OCCO2)C(c1ccc(F)cc1)N1CCCCC1` (configuration not stated) the entry was “inactive”; with `CCCCCCOc1ccc(OC(=O)c2cccnc2)cc1`, “inactive”. With `COc1cc(C(C(=O)NC2CCCC2)N(Cc2ccccc2)C(=O)c2snc(C(N)=O)c2N)ccc1O` (configuration not stated) the entry was “inactive”. For `COc1ccc(-c2c(C#Cc3ccccc3)c3ccccc3n2C)cc1`, the B-score entry is “inactive”.

Regarding `NS(=O)(=O)c1ccc(CCNC(=S)Nc2ccc(S(N)(=O)=O)cc2)cc1`, the B-score entry is “inactive”. The same measure for `Cc1ccc(S(=O)(=O)N2CCC3(CC2)OCCO3)c(C)c1`: “inactive”.

Consider `CSC1=N/C(=C\C=C\c2cccs2)C(=O)S1`, for which the B-score result is “inactive”. For the molecule `COc1cc(/C=C(\C#N)c2nc3c(s2)CC(C)CC3)ccc1O` (configuration not stated), the B-score entry is “inactive”. On to `CCOC(=O)C1(Cc2ccccc2C(F)(F)F)CCN(C(=O)c2cc(C)n(C)n2)CC1`, for which the B-score entry is “inactive”. With `Cc1ccc(C)c(-n2cc(CN3CCN(C(=O)c4ncn[nH]4)CC3)c(-c3ccccc3)n2)c1` the entry was “inactive”. For `Cc1cc(=O)n2nc(N3CCCC(C(=O)NCc4ccc(Cl)cc4)C3)sc2n1` (configuration not stated), the B-score entry is “inactive”. The same measure for `Cc1cc(Br)ccc1NC(=O)c1cnc(N2CCN(c3ccccn3)CC2)c2ccccc12`: 7 (active); for `Cc1ccccc1C(=O)NNC(=O)CN1C(=O)c2ccccc2C1=O`: “inactive”. The same measure for `O=C(O)c1ccc2c(=O)n3c(nc2c1)/C(=C/c1ccc(Cl)c([N+](=O)[O-])c1)CC3`: “inactive”. With `CCn1cnc2scc(-c3ccc(C)c(C)c3)c2c1=O` the entry was “inactive”; with `CCCc1nc(NCc2ccc3c(c2)OCO3)c2nnn(Cc3ccccc3Cl)c2n1`, “inactive”.

For `O=C(Nc1nnc(-c2ccccc2)o1)c1cc(-c2cccs2)nc2ccccc12`, the B-score entry is “inactive”. The same measure for `CCOC(=O)C1CCN(c2ncnc3c2oc2ccc(Br)cc23)CC1`: 9 (active); for `O=C(O)CN1CCN(C(c2ccccc2)c2ccccc2)CC1`: “inactive”. Take `O=C(NCCCN1CCOCC1)c1ccc2c(c1)N(Cc1cccc(F)c1)C(=O)c1ccccc1S2`: the B-score result was “inactive”. The same measure for `COc1ccccc1Cn1c(C)nnc1-c1cnn(C)c1N`: “inactive”; for `COc1ccc(/C(=N\O)c2nccc3cc(OC)c(OC)cc23)cc1OC`: “inactive”; for `CC1CCN(C(=S)NC(=O)c2ccccc2Br)CC1`: “inactive”. With `Cc1cc(O)ccc1NC1=CC(=O)CC(C)(C)C1` the entry was “inactive”. With `Cc1cccc(N2CCN(C(c3ccccc3)c3nnnn3CC3CCCO3)CC2)c1C` (configuration not stated) the figure was 6 (active); with `Cc1ccccc1N1CCN(S(=O)(=O)c2ccc3ccccc3c2)CC1`, “inactive”.

As to `Cc1ccc(NS(=O)(=O)c2ccc(C(C)(C)C)cc2)cn1`, the B-score result was “inactive”. With `CCN1CCN(CCNC(=O)c2ccc(/C=C3/Sc4ccccc4N(Cc4cccc(C)c4)C3=O)cc2)CC1` the figure was 13 (active); with `Cc1cccc(OCC(=O)Nc2ccc(NC(=O)c3ccco3)c(C)c2)c1`, “inactive”; with `OC(COc1cccc2ccccc12)CN1CCN(c2ccccn2)CC1` (configuration not stated), “inactive”. The same measure for `Cc1cc(C)cc(NS(=O)(=O)Cc2ccccc2)c1`: “inactive”; for `CCOC(=O)c1cn(CC)c2cc(F)c(F)cc2c1=O`: “inactive”; for `CN(Cc1ccc(F)cc1Cl)S(=O)(=O)c1cccs1`: “inactive”. The same measure for `C=CS(=O)c1sc(Cl)c(N2CCOCC2)c1[N+](=O)[O-]` (configuration not stated): 7 (active); for `CCOc1cc2c(Cl)ncnc2c(OCC)c1OCC`: “inactive”. As to `CCCCN1C(=O)c2ccc(C(=O)Nc3ccc(S(=O)(=O)N(C)C)cc3)cc2C1=O`, the B-score entry is “inactive”. `Cc1oc2c(F)c(F)c(F)c(F)c2c1S(=O)(=O)Nc1cccc(C(F)(F)F)c1`: the B-score is 12 (active). The same measure for `CCc1cc(=O)oc2cc(C)cc(OCC(=O)N3CCC[C@@H]3C(=O)O)c12`: “inactive”.

In the case of `CC1Cc2ccccc2N1S(=O)(=O)c1c(N)n(C)c(=O)n(C)c1=O` (configuration not stated), the B-score entry is “inactive”. The same measure for `CN(C)Cc1ccccc1C1(O)c2ccccc2CSc2ccccc21` (configuration not stated): 7 (active); for `O=C(COC(=O)/C=C/c1cccs1)NC1CCCCC1`: “inactive”. As to `COc1ccc(N2CCN(C(=O)/C(C#N)=C/c3ccccc3)CC2)cc1`, the B-score result is “inactive”. With `O=C(COC(=O)/C(=C/c1cccs1)c1cccs1)NCc1ccccc1Cl` the figure was 7 (active). With `CCCCOc1ccc(C(=O)NCC(=O)OCC(=O)N2CCN(S(=O)(=O)c3ccc(C)cc3C)CC2)cc1` the entry was “inactive”; with `Cc1noc(C)c1CSCC(=O)Nc1ccc(Br)cc1Cl`, “inactive”; with `C/C(=N\NC(=O)Cc1ccccc1[N+](=O)[O-])c1cccnc1`, “inactive”. With `CCOC(=O)c1sc(=NC(=O)c2ccc(Br)cc2)n(C)c1C` the entry was “inactive”; with `CCN(CC)CCN(C(=O)c1ccc(N2C(=O)CCC2=O)cc1)c1nc2cc3c(cc2s1)OCO3`, “inactive”. In the case of `Cc1cccc(NC(=O)c2ccc([N+](=O)[O-])o2)c1`, the B-score entry was “inactive”. The same measure for `NS(=O)(=O)c1cc2c(cc1Cl)NC(C(Cl)Cl)NS2(=O)=O` (configuration not stated): “inactive”; for `CCOc1ccc(N/C(N)=N/c2nc(C)c(C)c(=O)[nH]2)cc1`: “inactive”.

For the molecule `O=C(NCC(c1ccco1)N1CCc2ccccc21)c1cccc(F)c1` (configuration not stated), the B-score result is “inactive”. The same measure for `Cc1nc(N2CCC(C)CC2)c2c(C)c(C(=O)Nc3cc(F)ccc3C)sc2n1`: “inactive”; for `CC(C)OCCCNc1ncnc2c1[nH]c1ccc(F)cc12`: 9 (active); for `COc1ccc(-c2csc3ncnc(Oc4ccc5c(C)cc(=O)oc5c4)c23)cc1`: “inactive”. The same measure for `COc1cccc2c(C)c(C(=O)O)[nH]c12`: “inactive”.
